Measurements taken from the supplement of paper PMC9446081.
± gives the standard deviation of the averaged measurements.

Molecular target: MurC (UniProt C4ZRI6)
Test: relative enzymatic activity vs untreated control (fraction); higher = less inhibition
Settings: 100 µM; incubation time: 2 h at 37 C
Method: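 In vitro enzymatic inhibition assays (ProFoldin kits) for 12 purified essential E. coli enzymes or complexes, each treated with 218 active antibacterial compounds at 100 µM for 2 h at 37°C. Read-outs were fluorescence or absorbance (phosphate detection, dye binding), converted to activity via standard curves and expressed relative to untreated DMSO controls.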

MurC, sequence (C4ZRI6 whole entry, looked up): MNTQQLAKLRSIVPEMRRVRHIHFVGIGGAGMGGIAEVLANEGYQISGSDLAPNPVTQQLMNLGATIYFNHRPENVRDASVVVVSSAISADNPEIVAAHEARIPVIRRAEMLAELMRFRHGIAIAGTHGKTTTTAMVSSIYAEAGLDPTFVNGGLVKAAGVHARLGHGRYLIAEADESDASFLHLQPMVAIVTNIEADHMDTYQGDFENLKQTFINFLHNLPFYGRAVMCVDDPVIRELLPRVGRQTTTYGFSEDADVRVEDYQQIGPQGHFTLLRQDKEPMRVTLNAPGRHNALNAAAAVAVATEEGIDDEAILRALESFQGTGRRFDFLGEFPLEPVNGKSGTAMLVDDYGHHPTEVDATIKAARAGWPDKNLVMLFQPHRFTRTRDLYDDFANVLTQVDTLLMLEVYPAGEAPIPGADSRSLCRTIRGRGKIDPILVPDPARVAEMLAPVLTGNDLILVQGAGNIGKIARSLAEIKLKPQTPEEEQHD

Row | Structure (SMILES) | relative enzymatic activity
1 | Cn1nnnc1SCC1=C(C(=O)[O-])N2C(=O)C(NC(=O)C(O)c3ccccc3)C2SC1.[Na+] (stereo not given) | 1.091 ± 0.0095
2 | CC1(C)S[C@@H]2[C@H](NC(=O)[C@H](N)c3ccccc3)C(=O)N2[C@H]1C(=O)OCOC(=O)[C@@H]1N2C(=O)C[C@H]2S(=O)(=O)C1(C)C | 1.08 ± 0.1
3 | CN[C@@H]1[C@H](O)[C@H](NC)[C@H]2O[C@@]3(O)C(=O)C[C@@H](C)O[C@H]3O[C@@H]2[C@H]1O | 0.955 ± 0.11
4 | C=CC1=C(C(=O)O)N2C(=O)[C@@H](NC(=O)/C(=N/O)c3csc(N)n3)[C@H]2SC1 | 0.917 ± 0.017
5 | O=c1[nH]c(=O)n(C2CC(O)C(CO)O2)cc1F (stereo not given) | 0.948 ± 0.082
6 | CN(C)c1ccc(O)c2c1C[C@@H]1C[C@@H]3[C@@H](N(C)C)C(=O)C(C(N)=O)=C(O)[C@]3(O)C(=O)[C@H]1C2=O | 1.17 ± 0.024
7 | CCCC[P+](CCCC)(CCCC)Cc1ccc(NC(=O)[C@H](Cc2ccc3ccccc3c2)N/C(=N/C2CCCCC2)NC2CCCCC2)cc1 | 0.557 ± 0.44
8 | CON=C(C(=O)NC1C(=O)N2C(C(=O)[O-])=C(COC(N)=O)CSC12)c1ccco1.[Na+] (stereo not given) | 1.33 ± 0.083
9 | C/C(=C\C(=O)OCCCCCCCCC(=O)O)C[C@@H]1OC[C@H](C[C@@H]2O[C@H]2[C@@H](C)[C@H](C)O)[C@@H](O)[C@H]1O | 0.891 ± 0.065
10 | Nc1nc(/C(=N/O)C(=O)N[C@@H]2C(=O)N3C(C(=O)O)=C(/C=C4\CCN([C@@H]5CCNC5)C4=O)CS[C@H]23)ns1 | 0.717 ± 0.24
11 | NC[C@H]1O[C@H](O[C@H]2[C@H](O)[C@@H](O[C@H]3O[C@H](CO)[C@@H](O)[C@H](N)[C@H]3O)[C@H](N)C[C@@H]2N)[C@H](N)[C@@H](O)[C@@H]1O | 0.9682 ± 0.0015
12 | O=C1CN(N=Cc2ccc([N+](=O)[O-])o2)C(=O)N1 | 1.051 ± 0.0033
13 | N[C@@H]1CN(c2c(F)cc3c(=O)c(C(=O)O)cn([C@@H]4C[C@@H]4F)c3c2Cl)CC12CC2 | 0.971 ± 0.044
14 | O=C1CN(/N=C/c2ccc([N+](=O)[O-])o2)C(=O)N1 | 1.33 ± 0.34
15 | CC(C)[C@@H](CC[C@@H](C)[C@H]1CC[C@H]2[C@@H]3[C@H](O)C[C@H]4C[C@@H](NCCCNCCCCN)CC[C@]4(C)[C@H]3CC[C@]12C)OS(=O)(=O)O | 0.882 ± 0.078
16 | N[C@@H](C(=O)N[C@@H]1C(=O)N2C(C(=O)O)=C(Cl)CS[C@H]12)c1ccccc1 | 0.902 ± 0.062
17 | Cl.O=C(O)c1cn(-c2ccc(F)cc2)c2cc(N3CCNCC3)c(F)cc2c1=O | 0.836 ± 0.012
18 | O=C(O)c1cn(C2CC2)c2cc(N3CCNCC3)c(F)cc2c1=O | 1.03 ± 0.014
19 | CON=C(C(=O)N[C@@H]1C(=O)N2C(C(=O)O)=C(CSc3nc(=O)c(O)nn3C)CS[C@H]12)c1csc(N)n1 | 0.751 ± 0.23
20 | CCCN1C[C@H](C)[C@@H](O)[C@](C)(O)[C@@H](CC)OC(=O)[C@H](C)[C@@H](O[C@H]2C[C@@](C)(OC)[C@@H](O)[C@H](C)O2)[C@H](C)[C@@H](O[C@@H]2O[C@H](C)C[C@H](N(C)C)[C@H]2O)[C@](C)(O)C[C@H]1C | 1.02 ± 0.024

Row | Structure (SMILES) | relative enzymatic activity
21 | Cc1cc(C2CCCCC2)n(O)c(=O)c1.NCCO | 1.18 ± 0.057
22 | NCCCC[C@H](NC(=O)[C@@H](NC(=O)[C@H](Cc1c[nH]c2ccccc12)NC(=O)[C@H](CCCCN)NC(=O)[C@H](CCCCN)NC(=O)[C@H](Cc1c[nH]c2ccccc12)NC(=O)[C@H](Cc1c[nH]c2ccccc12)NC(=O)[C@H](CCCCN)NC(=O)[C@@H](N)CCCCN)C(c1ccccc1)c1ccccc1)C(N)=O | 0.995 ± 0.015
23 | NC[C@H]1OB(O)c2c(OCCCO)cccc21 | 0.977 ± 0.052
24 | Cc1scc2c1N(C(=O)CN1CCN(C)CC1)c1ccccc1NC2=O.Cl | 0.945 ± 0.037
25 | COc1ccc(Cc2cnc(N)nc2N)cc1OC | 1.1 ± 0.079
26 | CCCCCCCCCCCCCCCC[N+](C)(C)Cc1ccccc1.[Cl-] | 0.176 ± 0.051
27 | Cn1cc(-c2[nH]c3cc(NC(=O)[C@H](N)C4CCCCC4)cc4c3c2C=NNC4=O)cn1 | 0.943 ± 0.039
28 | Cl.N=C(N)n1cccn1 | 0.968 ± 0.063
29 | COC12C(COC(N)=O)C3=C(C(=O)C(C)=C(N)C3=O)N1CC1NC12 (stereo not given) | 0.719 ± 0.092
30 | O=C(Cn1cnnn1)NC1C(=O)N2C(C(=O)O)=C(CSc3nncs3)CSC12 (stereo not given) | 1.06 ± 0.098
31 | O=C1OCCN1N=Cc1ccc([N+](=O)[O-])o1 | 1.03 ± 0.054
32 | Cc1oc(=O)oc1CN1CCN(c2cc3c(cc2F)c(=O)c(C(=O)O)c2n3C(C)S2)CC1 (stereo not given) | 0.821 ± 0.066
33 | CCn1nc(C(=O)O)c(=O)c2cc3c(cc21)OCO3 | 1.01 ± 0.11
34 | O=C1NCCN1c1ncc([N+](=O)[O-])s1 | 1.008 ± 0.01
35 | CC(O)C1C(=O)N2C(C(=O)O)=C(SC3CNC(C(=O)N(C)C)C3)C(C)C12 (stereo not given) | 0.359 ± 0.25
36 | CC1c2cccc(O)c2C(=O)C2=C(O)C3(O)C(=O)C(C(N)=O)=C(O)C(N(C)C)C3C(O)C21.Cl (stereo not given) | 1.02 ± 0.027
37 | COc1cc2c(cc1OC)C(=O)C(CC1CCN(Cc3ccccc3)CC1)C2.Cl (stereo not given) | 0.993 ± 0.29
38 | CCn1cc(C(=O)O)c(=O)c2cnc(N3CCNCC3)nc21 | 0.99 ± 0.052
39 | N[C@@H]1CC[C@@H](c2ccc(Cl)c(Cl)c2)c2ccccc21 | 0.806 ± 0.12
40 | COc1c(N2CC3CCCNC3C2)c(F)cc2c(=O)c(C(=O)O)cn(C3CC3)c12.Cl (stereo not given) | 1.01 ± 0.025
